IFI data for 67 compounds are collected here from ChEMBL document CHEMBL1157539, “Thousands of chemical starting points for antimalarial lead identification” (Nature, 2010).

SMILES strings stand for the structures. Over roughly 13,000 compounds, “IFI” has its median near 4; the highest 2% begin near 17. What follows is part of a selection rich in the highest values, with near analogues and random picks from the rest.

The nature of the experiment: GSK_TCMDC: Inhibition Frequency Index (IFI). The number of non-kinase HTS assays where a compound showed > 50 % inhibition, expressed as a percentage of the number of such assays in which the compound was tested. It is filed as functional.
`CC(C)N1CCC(N(Cc2ccc(-c3ccc(C(F)(F)F)cc3)cc2)C(=O)Cn2c(CCc3cccc(F)c3F)nc(=O)c3cccnc32)CC1` returned an IFI of 16.1%.

As to `NC(=O)c1ccccc1Nc1nc(Nc2cc[nH]n2)ncc1Cl`, the IFI came to 0%.

Compound `CCN(CCNS(C)(=O)=O)c1ccc(N)c(C)c1` came in with an IFI of 7.32%.

`Oc1ccc(CCNCCCCNCCc2ccc(Cl)cc2)cc1O` registered an IFI of 6.12%.

For `CN1CCC(NCc2cccc(-c3nn(C)c4nc(NC5CCCC5)ncc34)c2)CC1`, the IFI was 9.09%.

Take `N=C(NCCc1c[nH]c2ccccc12)NCc1ccccc1Cl`: the IFI is 4.32%.

Compound `Cc1cc(Cl)c(Cl)cc1NC(=O)Nc1cccc(C(F)(F)F)c1` gave an IFI of 6.52%.

With `CCCN(Cc1ccc(C)cc1)Cc1cc(=O)c2cc(Cl)ccc2[nH]1`, the IFI is 9.09%.

`CCSc1ccc(C)cc1CON1C(N)=NC(N)=NC1(C)C` yielded an IFI of 6.34%.

Turning to `CN(c1ccccc1)c1ccnc(NC(=N)Nc2ccc(Cl)cc2)n1`, the IFI was 18.4%.

`CC[C@H](C)CNCc1ccc(OCc2cccc(COc3ccc(CNC[C@@H](C)CC)cc3I)c2)c(I)c1`: the IFI came to 15.3%.

In turn, `Cc1cc(N2CC=CCC2)nc(NC(=N)Nc2ccc(Cl)cc2)n1` returned an IFI of 4.29%.

The compound `CC1CCN(Cc2cccc(C(=O)NCc3ccc(F)c(-c4cccc(CN5CCN[C@@H](C)C5)c4)c3)c2)CC1` displayed an IFI of 5.04%.

Consider `COc1c(CNCCCCCCNCc2cc(Cl)c3ccccc3c2OC)cc(Cl)c2ccccc12`, for which the IFI amounted to 19.4%.

Compound `c1ccc(COc2ccc(C3CCCCC3)cc2)nc1` returned an IFI of 2.9%.

For `CC(C)N1CCN(C(CN2CCN(CCCOc3ccc4ccccc4c3)CC2)c2ccc(F)cc2)CC1` (configuration not stated), the IFI came to 9.85%.

As to `Clc1ccc(OCc2ccccc2)c(Cc2ccc(-c3nc4cnccc4[nH]3)o2)c1`, the IFI amounted to 12.2%.

Take `CN(C)Cc1cccc(-c2ccc(Nc3nccc(NCC(O)c4ccccc4)n3)cc2)c1` (configuration not stated): the IFI came out at 17.2%.

`Cc1cc(N[C@@H](Cc2ccccc2)C(=O)NCc2cccs2)nc(NCC2CCCCC2)n1`: the IFI was 16.3%.

In turn, `CCCCCCN1CCCN(Cc2ccc(C(=O)Nc3ccc(C(C)C)cc3)cc2)CC1` had an IFI of 19.7%.

Compound `CC(C)NCc1ccc(-c2ccc(NC(=O)c3cccc(C#N)c3)cc2)cc1` showed an IFI of 8.16%.

Take `Cc1cc([N+](=O)[O-])ccc1NC(=O)Nc1cccc(C(F)(F)F)c1`: the IFI was determined as 7.89%.

On to `OC(CNc1ccnc(Nc2ccccc2)n1)c1cccc(C(F)(F)F)c1` (configuration not stated), for which the IFI was determined as 12.2%.

`CC(Cc1ccc(NC(=O)COc2ccc(CC(C)NCCc3cccc(Cl)c3)cc2)cc1)NCCc1cccc(Cl)c1` (configuration not stated): the IFI was 32.4%.

With `C[C@H]1CN(Cc2cccc(-c3cc(CNC(=O)c4cccc(C(=O)c5ccc(Cl)c(Cl)c5)c4)ccc3F)c2)CCN1`, the IFI was determined as 18.6%.

Consider `CC(c1cccc(Nc2nccc(-c3c(-c4cccc(NC(=O)c5c(F)cccc5F)c4)nn4ccccc34)n2)c1)S(C)(=O)=O` (configuration not stated), for which the IFI is 6.31%.

For the compound `CS(=O)(=O)CCNCc1nc(-c2ccc3c(=O)[nH]cnc3c2)cs1`, the IFI came out at 22.6%.

As for `Cc1ccc(NC(=O)c2ccc(N3CCN(c4ccncc4)CC3)cc2)cc1F`, the IFI amounted to 6.9%.

`NC(=O)COc1c(C2CCN(CCCCNC(=O)c3ccc(-c4ccc(Cl)cc4)c(O)c3)CC2)ccc2c1CCCC2` returned an IFI of 13.8%.

In turn, `c1ccc(Oc2ccc(Nc3ccnc(Nc4cccc(CNCCCN5CCOCC5)c4)n3)cc2)cc1` displayed an IFI of 7.41%.

Consider `CC(C)COc1ccc(Cl)cc1Cc1ccc(-c2nc3ccc(Cl)cc3[nH]2)o1`, for which the IFI turned out to be 19.1%.

As for `Cc1cccc(Nc2nccc(NCC(O)c3cccc(C(F)(F)F)c3)n2)c1` (configuration not stated), the IFI was found to be 14.3%.

`CC(Sc1nnc(-c2cccs2)[nH]1)C(=O)c1c[nH]c2ccccc12` (configuration not stated) showed an IFI of 1.92%.

As to `O=C(/C=C/c1ccc(Cl)c(Cl)c1)N1CCN(C(=O)Nc2ccc(F)c(Cl)c2)CC1`, the IFI was 15.2%.

In the case of `COc1ccc2c(NN=Cc3ccccc3F)ccnc2c1`, the IFI was determined as 3.52%.

On to `CCOC(=O)C(CO)NC(=O)c1ccc([N+](=O)[O-])o1` (configuration not stated), for which the IFI is 1.41%.

In turn, `Cc1ccc(NC(=O)Nc2ccc(Cl)c(C(F)(F)F)c2)cc1-c1ccc(C(=O)NCCN2CCOCC2)cc1` showed an IFI of 13.2%.

For `O=C(Cc1ccc(-c2ccccc2)cc1)N[C@H]1CCN(Cc2ccc(OCCCN3CCCCC3)cc2)C1`, the IFI came to 7.53%.

`Cc1cc(N[C@@H](Cc2ccccc2)C(=O)NCc2cccc(F)c2)nc(NCCc2cccs2)n1` yielded an IFI of 12.8%.

Regarding `Cc1ccc(NC(=O)c2ccc(Cl)cc2)cc1-c1ccc(C(=O)Nc2ccncc2)cc1`, the IFI was 15.5%.

`COc1ccc(CCNCCCCCCNCCc2ccc(Cl)c3ccccc23)cc1OC` yielded an IFI of 9.42%.

As for `CC(CN(C)C)C(=O)Nc1ccc(-c2ccc(-c3nc4cc(C(F)(F)F)ccc4[nH]3)cc2)cc1` (configuration not stated), the IFI was found to be 3.6%.

As to `C[C@H](Cc1ccc(OCCCCCCOc2ccc(C[C@@H](C)N[C@H](C)c3ccccc3)cc2)cc1)NC[C@H](O)c1cccc(Cl)c1`, the IFI came out at 19.6%.

On to `NS(=O)(=O)c1ccc(Nc2nccc(-c3c(-c4cccc(NC(=O)c5c(F)cccc5F)c4)nn4ccccc34)n2)cc1`, for which the IFI came to 7.96%.

`CCC(=O)NC(c1ccco1)c1cc(Cl)c2cccnc2c1O` (configuration not stated) returned an IFI of 4.35%.

Regarding `O=S(=O)(c1c(Cl)cc(Cl)cc1Cl)N1CCCCC(c2ccc(C(F)(F)F)cc2)=N1`, the IFI was found to be 1.5%.

Compound `O=C(Nc1ccc(Br)cc1)c1cc(Br)ccc1NS(=O)(=O)c1ccc(C(F)(F)F)cc1` had an IFI of 25%.

`CC(C)CNCc1ccc(-c2cccc(CNc3ccc4ncccc4c3)c2)cc1` had an IFI of 8.51%.

Turning to `O=C(Nc1cccc(C(F)(F)F)c1)c1ccc(S(=O)(=O)NCC2CCCN(CC3CCCCC3)C2)cc1` (configuration not stated), the IFI came to 5.1%.

`COc1ccc2c(=NN=C(C)c3ccccn3)cc(C)[nH]c2c1`: the IFI amounted to 4.96%.

Turning to `CC(C)Cc1cn(-c2nc(-c3nc4ccccc4[nH]3)cs2)c2cc(Cl)ccc12`, the IFI worked out at 1.18%.

As to `NC[C@H](CC1CCCCC1)NC(=O)c1ccc(-c2ccnc3[nH]ccc23)s1`, the IFI is 22.2%.

The compound `COc1c(CCNCCCCNCCc2cc(Cl)c3ccccc3c2OC)cc(Cl)c2ccccc12` yielded an IFI of 19%.

`Cc1nn(CC(C)C)c2sc(C(=O)Nc3nc(-c4ccccn4)cs3)cc12` yielded an IFI of 10%.

`CC(C)(C)c1cc(Cl)cc(C(=O)Nc2cc([N+](=O)[O-])ccc2Cl)c1O` gave an IFI of 13.7%.

Regarding `COc1ccccc1C1CCN(C2CCC(NC(=O)/C=C/c3ccc(OC(F)(F)F)cc3)CC2)CC1` (configuration not stated), the IFI is 11.7%.

Consider `C=C[C@]1(C)C[C@@H](OC(=O)CNC[C@@H](O)CN2C[C@H](c3ccnc4ccc(OC)nc34)OC2=O)[C@@]2(C)[C@@H]3C(=O)CC[C@@]3(CC[C@@H]2C)[C@@H](C)[C@@H]1O`, for which the IFI is 1.56%.

Regarding `O=C(NC(Nc1ccc([N+](=O)[O-])cc1)C(Cl)(Cl)Cl)c1ccc(Cl)cc1` (configuration not stated), the IFI was 19.9%.

Consider `COc1cc(CNCCCCCCNCc2cc(OC)cc3ccccc23)c2ccccc2c1`, for which the IFI was found to be 10.1%.

Turning to `COc1cccc2c(N/N=C/c3ccccc3[N+](=O)[O-])ccnc12`, the IFI turned out to be 3.62%.

Take `NCc1cccc(-c2ccc3ccnc(N)c3c2)c1`: the IFI was determined as 2.86%.

For `COc1ccc(CNC(=O)Nc2cc3cc(-c4ccc(CN5CCCC5)cc4)ccc3n3c(C)nnc23)cc1`, the IFI worked out at 13.5%.

`CCCCCCN1CCCN(Cc2ccc(C(=O)Nc3ccc(CC)cc3)cc2)CC1` gave an IFI of 13.5%.

Turning to `CCCCC(CCCC)CN1C(=O)C(c2ccccc2)(c2ccccc2)N=C1N`, the IFI is 20.9%.

As for `Nc1nccc2ccc(-c3ccc(Oc4ccccc4)cc3)cc12`, the IFI amounted to 20.7%.

With `CC(CNC(=N)c1cccc(C(=N)NCC(C)Oc2cccc(C3CCCCC3)c2)n1)Oc1cccc(C2CCCCC2)c1` (configuration not stated), the IFI stood at 17.7%.

Take `CN(C)C(CNC(=O)c1cc(-c2ccncc2)c(-c2ccc(NC(=O)Nc3cccc(Cl)c3)cc2)o1)c1ccccc1` (configuration not stated): the IFI was found to be 8.11%.
